Rows were chosen to be rich in hits. Some 6.2% of all compounds tested hit in one or more screens of this group.
KB-3-1 cytotox: kills parental KB-3-1 adenocarcinoma cells; KB-3-1 viability, CellTiter-Glo ATP luminescence, 72 h; Potency, µM (titrated, usually from 46.1 µM), most hits filed as cytotoxic; actives 1.4% (n = 400,000); AID 1347075; further: nearly all actives have a fitted effect of over 60% in size
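KB-3-1 parental drug-naive adenocarcinoma cells in DMEM/10% FBS, incubated 72 h at 37 C with pin-transferred compounds across a concentration series. Viability by CellTiter-Glo luminescence; concentration-response curves fitted after normalization.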
S2 tox: viability counter-screen for ATXN expression inhibitors; Potency, µM (top dose mostly 56.7 µM), hits mostly cytotoxic; actives 0.49% (n = 400,000); S2 cells (HEK-293 line with an ATXN2-luciferase reporter) viability, CellTiter-Fluor protease fluorescence, 24 h; further: nearly all actives have a fitted effect of over 40% in size
KB-V1 MDR tox: KB-V1 MDR subline cytotoxicity; Potency, µM (highest dose often 46.1 µM), hits mostly cytotoxic; actives 3.4% (n = 400,000); AID 1347076; KB-V1 MDR cells viability, CellTiter-Glo, 72 h; further: nearly all actives have a fitted effect of over 60% in size
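KB-V1 MDR subline cells in DMEM (phenol-red free, 10% FBS) exposed to compounds in qHTS concentration series for 72 h at 37 degrees C. Viability read by CellTiter-Glo luminescence; concentration-effect curves fitted after normalization and correction.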
ATXN2 expr inh: ATXN2 expression inhibition; HEK-293 ATXN2-luciferase reporter, luminescence, 24 h; Potency, µM (series often up to 57 µM), actives largely listed as inhibitors; actives 0.72% (n = 360,000); further: nearly all actives have a fitted effect of over 55% in size
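ATXN2-luciferase reporter cells (luciferase flanked by upstream and downstream ATXN2 gene portions) were treated 24 h at 37 °C with compounds at up to 57 uM. SteadyGlo luminescence gave expression; GF-AFC fluorescence gave viability.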
HT1080-NT tox: kills 2HG-producing HT-1080-NT fibrosarcoma cells; HT-1080-NT fibrosarcoma viability, CellTiter-Glo ATP luminescence, 48 h; Potency, µM (top dose mostly 46.1 µM), usual class: cytotoxic; actives 1.6% (n = 360,000); AID 686970;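 further: NT is the 2HG producing partner of a matched IDH1 knockdown line; nearly all actives have a fitted effect of over 55% in size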
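Compounds were tested in concentration-response format on HT-1080-NT cells for 48 hours at 37 degrees C. Cell viability came from CellTiter-Glo luminescence; curves were classified by r2, response magnitude and activity.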
HT1080 IDH1KD tx: kills HT-1080 cells with IDH1 knockdown | HT-1080 IDH1 knockdown viability, ATP luminescence, 48 h | Potency, µM (top dose mostly 46.1 µM), hits mostly cytotoxic | actives 2% (n = 360,000) | AID 686971
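CellTiter-Glo luminescence after 48 h compound exposure at 37 degrees C of IDH1-knockdown HT-1080 cells in 5% FBS RPMI. %Activity scaled between DMSO wells and cell-free media wells, with curves fitted and assigned curve classes.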
Of the large screens only hits and unclear results are named; the others gave an inactive call. The call rests on the fitted dose curve; in most records, active means well fitted curve in the direction sought with a large enough effect; inconclusive means small, poorly fitted or top-dose-only effect, or another doubt; inactive means no such curve, though single readings can be large; an effect the other way counts as inactive or inconclusive.

Cc1cccn2c(=O)c(C(=O)NC3CCCCC3)c(O)nc12	KB-3-1 cytotox inconclusive, KB-V1 MDR tox inconclusive (no result: ATXN2 expr inh)
COc1ccc2c(c1)c1c(c(=O)n(-c3ccc(OC)c(OC)c3)c(=O)n1CC(=O)N1CCCC1)n2C	KB-V1 MDR tox inconclusive (no result: HT1080-NT tox, HT1080 IDH1KD tx)
COc1ccc(/C=N/Nc2cc(C)nc(-n3nc(C)cc3C)n2)cc1	KB-3-1 cytotox inconclusive, S2 tox inconclusive, ATXN2 expr inh 20µM, HT1080-NT tox inconclusive, HT1080 IDH1KD tx inconclusive
N/C(Cc1ccccc1)=N\OC(=O)c1cccc2ccccc12	KB-3-1 cytotox inconclusive, S2 tox inconclusive, HT1080-NT tox inconclusive, HT1080 IDH1KD tx 21µM
COc1ccc(-n2c(=O)c3ccccc3n(Cc3ccccc3C)c2=O)c(OC)c1	S2 tox inconclusive (no result: HT1080-NT tox, HT1080 IDH1KD tx)
COc1ccc(-n2c(/C=C(\C)O)nc(=O)c3c(C)cc(C)nc32)cc1	KB-V1 MDR tox 7.31µM
O=C(NCc1ccco1)C1Cc2c(-c3cccc(F)c3)ccnc2O1 (centres undefined)	KB-3-1 cytotox 1.2µM, KB-V1 MDR tox 4.6µM, HT1080-NT tox inconclusive, HT1080 IDH1KD tx 0.73µM
Cc1cc(C(=O)Nc2cccc(-c3nc(CNC(=O)c4ccccc4C(F)(F)F)c(C)o3)c2)c(C)o1	none (no result: KB-3-1 cytotox, KB-V1 MDR tox, ATXN2 expr inh, HT1080-NT tox, HT1080 IDH1KD tx)
CC1CCN(S(=O)(=O)c2cc(C(=O)NCc3ccc(N(C)C)cc3)n(C)c2)CC1	none (no result: HT1080-NT tox, HT1080 IDH1KD tx)
Cc1cccn2c(=O)c3cc(C(=O)NC4CCCC4)n(C)c3nc12	KB-3-1 cytotox 10µM, HT1080-NT tox inconclusive, HT1080 IDH1KD tx inconclusive

From PubChem
